Source: PubChem BioAssay (National Center for Advancing Translational Sciences (NCATS))
Nrf2 inh: Nrf2 pathway inhibition; A549 ARE-Fluc reporter, luciferase luminescence, 18-24 h; Potency, µM (highest dose often 46 µM), for inactives: top-dose activity change, negative = inhibition, hits mostly inhibitors; hit rate 2.1% among 360,000; note: % is set by controls: 0 for no effect and ±100 for the full control effect; nearly all actives have a fitted effect of over 60% in size
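Nrf2 activity is the BugLite luminescence, read 15 min after reagent at room temperature, following CellTiter-Fluor cytotoxicity readout (30 min, 37C). Compound titrations were applied for 18-24 h to 5000 A549 ARE_Fluc cells/well in 5% FBS OPTI-MEM.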
Nrf2 ARE act: Nrf2 pathway activation | hit rate 0.31% among 410,000 | AREc32 ARE-luciferase reporter (MCF7-derived line), luminescence, 24 h | Potency, µM (doses to about 46.1 µM), inactives show top-dose activation, usual class: activators | AID 624171; note: % of control where 0% means no effect; nearly all actives have a fitted effect of over 65% in size
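AREc32 cells carrying an ARE-driven firefly luciferase reporter were seeded at 1000 cells/well in OPTI-MEM with 5% FBS, then exposed to compound for 24 hr at 37 deg C. Luminescence was read with Steady-Glo after 30 min at RT.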
ELG1 repair inh: blocks ELG1-dependent DNA repair in HEK293T cells | HEK293T ELG1-luciferase reporter, luminescence, 16 h; DNA damage induced by 5-fluorouridine | hit rate 2.3% among 330,000 | Potency, µM (titrated, usually from 46.1 µM), for the others: top-dose activity change, negative = inhibition, most hits filed as inhibitors; note: % is set by controls: 0 for no effect and ±100 for the full control effect; nearly all actives have a fitted effect of over 55% in size
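Quantitative HTS, concentration-response format. 2,000 cells/well co-treated with 5-fluorouridine and compound, 16 hr in 5% CO2 at 37 °C; ONE-Glo luminescence read after 30 min.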
A549 tox: counter-screen for Nrf2 inhibitors: cytotoxicity in A549 cells; A549 ARE-Fluc cells, CellTiter-Fluor viability, 18-24 h; Potency, µM (series often up to 46 µM), for the others: at the highest dose activity change, negative = cytotoxicity, most hits filed as inhibitors; hit rate 0.16% among 390,000; note: % is set by controls: 0 for no effect and ±100 for the full control effect
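A549 ARE_Fluc cells in 5% FBS OPTI-MEM were exposed to compounds in concentration-response for 18-24 h at 37 deg C. Viability was read by CellTiter-Fluor fluorescence (Ex 405/Em 525) after 30 min, before the luciferase read.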
* = called active by the depositor; ? = inconclusive; nt = not tested or not shown; ! = not active in a repeat; [ ] = dose if it differs, or a comment. Shown are actives, neighbours in structure and some others; about 3.7% of the full set was active somewhere. Calls come from the whole dose curve; as a rule, active = well fitted curve in the direction sought with a large enough effect; inconclusive = small, poorly fitted or top-dose-only effect, or another doubt; inactive = no such curve, though single readings can be large; an effect the other way counts as inactive or inconclusive. Potency is the fitted concentration of half-maximal effect.

SMILES	Nrf2 inh	Nrf2 ARE act	ELG1 repair inh	A549 tox
Cc1cc(C)c(OCC(=O)Nc2ccccc2N2CCOCC2)c(C)c1	?	0.0%	0.82µM*	0.0%
COc1ccc(Cn2nnnc2CN2CCC(c3nc4ccccc4s3)CC2)cc1	23.1µM*	-0.6%	?	-2.6%
CC(=O)c1ccccc1NC(=O)COC(=O)c1cc(C)oc1C	2.4%	0.1%	?	-6.0%
Cc1cccc(-n2ncc3c2CCCC3NC(=O)Cc2c(C)noc2C)c1C (stereo not drawn)	8.2µM*	-0.6%	?	-9.3%
CCN(CC)C(=O)CSc1nnc(-c2cc(-c3ccc(Cl)cc3)nc3ccccc23)o1	?	-0.8%	?	5.1%
O=C(Cc1ccccc1)NCC(=O)N1CCN(c2ccc(F)cc2)CC1	nt	0.1%	nt	nt
COc1ccc(C(=O)NCC23C=CC(O2)C2C(=O)N(Cc4ccccc4)C(=O)C23)cc1 (stereo not drawn)	?	0.4%	16.4µM*	nt
c1ccc(CCc2cn(C[C@H]3CC[C@@H]([C@@H]4CC[C@H](Cn5cc(CCc6ccccc6)nn5)O4)O3)nn2)cc1	0.0%	0.3%	?	1.0%
COc1cccc(CNC(=O)c2ccccc2NC(=O)C2=C(C)OCCS2)c1OC	?	-0.4%	11.6µM*	2.3%
Cc1ccc(OCC(=O)Nc2ccccc2C(=O)OCc2cc(=O)n3ccsc3n2)cc1C	nt	3.7%	nt	11.9%
NS(=O)(=O)c1ccc(CCNCc2ccccc2OCc2ccc(F)cc2)cc1	?	-0.5%	11.6µM*	?
O=C(c1ccc2c(c1)N(Cc1c(F)cccc1Cl)C(=O)c1ccccc1S2)N1CCCC1	10.3µM*	3.6%	nt	?
C=CCOc1c(Br)cc(CNc2ccc(NC(=O)C(C)C)c(OC)c2)cc1OC	9.2µM*	-0.1%	-6.6%	-21.8%
COc1ccc(NC(=O)c2cc(C)no2)cc1Cl	0.0%	4.3%	24.2%	-0.6%
CC(=O)N1CCc2cc(S(=O)(=O)C(C)CC(=O)Nc3ccc(OC(F)(F)F)cc3)ccc21 (stereo not drawn)	11.6µM*	-0.6%	-2.9%	-7.9%
O=C(NCc1ccccc1F)C(=O)NCC(c1ccc2c(c1)OCO2)N1CCOCC1 (stereo not drawn)	nt	0.7%	nt	9.0%
CC(=O)NCCc1nc2ccccc2n1CCOc1ccccc1C	10.4%	-0.7%	-2.8%	-0.6%
CCCCn1c(=O)n(CC2CCC(C(=O)NCCCOC)CC2)c(=O)c2sccc21 (stereo not drawn)	21.4%	0.4%	nt	7.0%
CN(C)c1cc[n+](CC(=O)c2ccc(Br)cc2)cc1	?	0.0%	9.2µM*	?
COc1ccc(CCNc2ncnc3c2c(C)c(C)n3CCCN(C)C)cc1OC	5.5%	-0.5%	7.8%	-8.5%
Cn1c(=O)c2c(nc(NCc3ccccc3)n2CCCc2ccccc2)n(C)c1=O	?	0.3%	?	-4.2%
O=C(/C=C/c1ccco1)OCc1nnc(-c2ccccc2)o1	0.7%	11.2µM*	14.7%	0.7%
O=C(CSc1ccc2nnc(-c3ccc(F)cc3)n2n1)N1CCCc2ccccc21	1.5%	-0.1%	18.4µM*	-17.0%
COCCOC(=O)c1c(NC(=O)CN2c3ccccc3CC2C)sc(C(N)=O)c1C (stereo not drawn)	-17.8%	-0.8%	9.2µM*	-2.3%
CCCCOCCCN1CC(=O)N2[C@@H](Cc3c([nH]c4ccccc34)C2(C)C)C1=O	6.8%	-0.4%	13µM*	-0.3%
SMILES	Nrf2 inh	Nrf2 ARE act	ELG1 repair inh	A549 tox
FC(F)(F)c1cccc(Cc2noc(CN3CCC(c4ccncc4)CC3)n2)c1	18.4µM*	2.9%	-11.0%	-1.9%
CCCCc1ccc(C2C3=C(CC(C)(C)CC3=O)NC3=C2C(=O)c2ccccc23)cc1 (stereo not drawn)	?	0.5%	-23.0%	?
CCc1ccc(S(=O)(=O)Nc2c(NC3CCCCC3)c3ccccc3oc2=O)cc1	25.9µM*	-0.5%	0.0%	-18.4%
O=C(CSc1ccc(Br)cc1)NCC(c1ccco1)N1CCCCC1 (stereo not drawn)	-0.3%	1.5%	10.3%	-12.8%
CC(C)n1nnnc1SCC(=O)N1N=C(c2cccs2)CC1c1cccs1 (stereo not drawn)	?	2.4%	?	-2.9%
Cc1ccccc1N1CCN(C2=NC(=O)/C(=C\c3cccs3)S2)CC1	?	0.5%	?	?
Cc1csc(NC(=O)c2nc(-c3ccccc3)n(-c3ccccc3)n2)n1	11.2%	-0.8%	14.6µM*	15.1%
